# Data from PubChem BioAssay (NCI).
# The panel holds about 83,000 compounds, 20% with a hit somewhere; the sample as a whole holds those more often.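 Values shown are percent growth following 48 h exposure of cells in 96-well plates to a single concentration of compound; below 10 was considered active.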 Unmarked numbers belong to inactive results. Activity calls are given as the source filed them.
# Test system: NCI-H23 lung
# Test: NCI-60 one-dose screen, 48 h (100 = growth as untreated, 0 = no growth, -100 = all killed)
# Conditions: 10 µM unless noted
row,SMILES,growth
1,CN(Cc1cnc2nc(N)nc(N)c2n1)c1ccc(C(=O)N[C@@H](CCc2nn[nH]n2)c2nn[nH]n2)cc1,40.8%
2,C[C@]12CC[C@@H]3c4cc(OC(F)F)c(O)cc4CC[C@H]3[C@@H]1CC[C@@H]2OS(N)(=O)=O,3.46% (active)
3,C[C@H](NC(=O)[C@@H]1CSSC[C@@H](NC(=O)c2nc3ccccc3cc2O)C(=O)NCC(=O)N1C)c1ccccc1,38.6%
4,C=CCOC1=CC(=O)c2ccccc2C1=O,50.6%
5,O=C(NCCc1ccc(O)c(O)c1)C12CC3CC(CC(C3)C1)C2,84.9%
6,COc1ccc2c(c1)O/C(=C\c1cccc(OCC(=O)Nc3nc4ccccc4s3)c1)C2=O,-1.91% (active)
7,Cn1c(=O)c2c(nc(Cl)n2CCl)n(C)c1=O,3.75% (active)
8,Cc1cc(C)c2c(-c3nnc(N)s3)cc(=O)oc2c1,96.3%
9,O=c1[nH][n+](-c2ccc(Cl)cc2)no1,91.6%
10,COC1=CC(=O)C[C@@H](C)[C@]12Oc1c(Cl)c(OC)cc(OC)c1C2=O,93.5%
11,Cc1cc(Cl)nc(NCc2cc(Nc3ccnc4cc(Cl)ccc34)ccc2F)n1,41.5%
12,c1ccc2c(c1)nc(CN1CCOCC1)n1cc(N3CCCC3)nc21,94%
13,O=Cc1c[nH]c2ccc(-c3csc4ccccc34)cc12,58%
14,N#C/C(=C\c1ccc2c(c1)OCO2)n1nnc2cc(F)c(F)cc21,67.5%
15,N#Cc1c(N2CCNCC2)nc2sc3cc(Cl)c(Cl)cc3n2c1=N,96.9%
16,CN(C)c1ccc(-c2cc(-c3ccc(Nc4nc(Nc5ccc(Cl)cc5)nc(Nc5ccc(Cl)cc5)n4)cc3)no2)cc1,45%
17,CNc1ccc(NC)c2c1C(=O)c1ccccc1C2=O,70.1%
18,NC(=N\N=C/c1ccccc1[N+](=O)[O-])/C(N)=N\N=C/c1ccccc1[N+](=O)[O-],104%
19,C#Cc1cccc(NC(=O)c2ccc(NC(=O)CCl)cc2)c1,-55.2% [8.25 µM] (active)
20,COc1cc(/C=C/C(=O)c2ccc(Nc3nc(Nc4ccc(F)cc4)nc(Nc4ccc(Cl)cc4)n3)cc2)cc(OC)c1OC,26.3%
21,Cc1cc(NCc2cc(Nc3ccnc4cc(Cl)ccc34)ccc2F)nc(Cl)n1,32.8%
22,COc1cc(CCC[P+](c2ccccc2)(c2ccccc2)c2ccccc2)cc2c1OCO2,19.1%
23,CC(=O)C(C)Cc1cc2c(cc1C)C(C)(C)CCC2(C)C (configuration not stated),95.3%
24,CCCCCc1nc2c(c3c1CCCC3)CCCC2,73.4%

# Test system: NCI-H226 lung
# Test: as above
# Conditions: 10 µM unless noted
row,SMILES,growth
1,CCN(CC)CCCC(C)Nc1c2ccc(Cl)cc2nc2ccc(O)cc12 (configuration not stated),39.4%
2,Cc1ccc(-c2cc3c(cc2O)C2CCCCC2(N2CCOCC2)O3)cc1 (configuration not stated),108%
3,CNC(=O)NCC1OC(n2cnc3c(NC(=O)Nc4ccccc4)ncnc32)C(O[Si](C)(C)C(C)(C)C)C1CC(=O)N(C)OC (configuration not stated),40.6%
4,COc1cc(/C=C/C(=O)c2cccc(-n3cc(-c4ccccc4)[nH]c3=O)c2)ccc1O,105%
5,CC(=O)OC1CCC2(C)C(=CC3C4CCC(=O)C4(C)CCC32)C1 (configuration not stated),107%
6,O=C(Nc1ccccc1-c1nc2ccccc2c(=O)[nH]1)c1cc2ccccc2[nH]1,72.2%
7,CC(=O)OC[C@H]1OC(Sc2sc(C(=O)c3ccc(Br)cc3)c(N)c2-c2nc3ccccc3s2)[C@H](OC(C)=O)[C@@H](OC(C)=O)[C@@H]1OC(C)=O (some centres not stated),28.1%
8,O=C(COc1ccc(/C=C2\Oc3ccccc3C2=O)cc1)c1ccc(Cl)cc1,92.4%
9,C=CC(=O)Nc1cccc(Oc2nccc(Nc3nnc(C4CC4)s3)n2)c1,101%
10,O=C(NC(CSSCC(NC(=O)c1ccccc1)C(=O)O)C(=O)O)c1ccccc1 (configuration not stated),98.7%
11,CC(C)(C)c1ccc(/C=C/C(=O)Nc2ccc(O)cc2)cc1,65%
12,CCOc1c(C#N)nnc2c(C#N)c(NC(=O)c3ccccc3)nn12,92.6%
13,COc1ccc(N=C(c2ccccc2)C2C(=O)c3ccccc3C2=O)cc1,96.8%
14,COc1ccc(-c2nc(SCCC(C)C)nc(N/N=C\c3ccccc3O)c2C#N)cc1,84.4%
15,CN(Cc1cnc2nc(N)nc(N)c2n1)c1ccc(C(=O)N[C@@H](CCc2nn[nH]n2)c2nn[nH]n2)cc1,85.4%
16,C[C@]12CC[C@@H]3c4cc(OC(F)F)c(O)cc4CC[C@H]3[C@@H]1CC[C@@H]2OS(N)(=O)=O,57.4%
17,C[C@H](NC(=O)[C@@H]1CSSC[C@@H](NC(=O)c2nc3ccccc3cc2O)C(=O)NCC(=O)N1C)c1ccccc1,60.5%
18,C=CCOC1=CC(=O)c2ccccc2C1=O,100%
19,O=C(NCCc1ccc(O)c(O)c1)C12CC3CC(CC(C3)C1)C2,93.7%

row,SMILES,growth
1,COc1ccc2c(c1)O/C(=C\c1cccc(OCC(=O)Nc3nc4ccccc4s3)c1)C2=O,83.7%
2,Cn1c(=O)c2c(nc(Cl)n2CCl)n(C)c1=O,120%
3,Cc1cc(C)c2c(-c3nnc(N)s3)cc(=O)oc2c1,100%
4,O=c1[nH][n+](-c2ccc(Cl)cc2)no1,87.2%
5,COC1=CC(=O)C[C@@H](C)[C@]12Oc1c(Cl)c(OC)cc(OC)c1C2=O,99.9%
6,Cc1cc(Cl)nc(NCc2cc(Nc3ccnc4cc(Cl)ccc34)ccc2F)n1,64.2%
7,c1ccc2c(c1)nc(CN1CCOCC1)n1cc(N3CCCC3)nc21,93.6%
8,O=Cc1c[nH]c2ccc(-c3csc4ccccc34)cc12,73.8%
9,N#C/C(=C\c1ccc2c(c1)OCO2)n1nnc2cc(F)c(F)cc21,69.5%
10,N#Cc1c(N2CCNCC2)nc2sc3cc(Cl)c(Cl)cc3n2c1=N,95.2%
11,CN(C)c1ccc(-c2cc(-c3ccc(Nc4nc(Nc5ccc(Cl)cc5)nc(Nc5ccc(Cl)cc5)n4)cc3)no2)cc1,87.1%
12,CNc1ccc(NC)c2c1C(=O)c1ccccc1C2=O,79.1%
13,NC(=N\N=C/c1ccccc1[N+](=O)[O-])/C(N)=N\N=C/c1ccccc1[N+](=O)[O-],107%
14,C#Cc1cccc(NC(=O)c2ccc(NC(=O)CCl)cc2)c1,8.52% [8.25 µM] (active)
15,COc1cc(/C=C/C(=O)c2ccc(Nc3nc(Nc4ccc(F)cc4)nc(Nc4ccc(Cl)cc4)n3)cc2)cc(OC)c1OC,61.1%
16,Cc1cc(NCc2cc(Nc3ccnc4cc(Cl)ccc34)ccc2F)nc(Cl)n1,52.4%
17,COc1cc(CCC[P+](c2ccccc2)(c2ccccc2)c2ccccc2)cc2c1OCO2,55.5%
18,CC(=O)C(C)Cc1cc2c(cc1C)C(C)(C)CCC2(C)C (configuration not stated),99.5%
19,CCCCCc1nc2c(c3c1CCCC3)CCCC2,88.6%
